# Assay outcomes from PubChem BioAssay.
# Compounds with a hit are over-represented: about 3% of the library has one in this group of screens.
# KKLEB cytotox – CF airway cell cytotoxicity counter-screen | KKLEB CF airway cells viability, ATPlite luminescence, overnight; active compounds read low; cells stimulated with P. aeruginosa culture filtrate | activity change (cytotoxicity), % at 5 µM | 360,000 tested, 0.36% active | AID 602141;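 active = corrected activity change at or below -50% at 5 µM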
# ABHD5 PLIN5 PPI – ABHD5-PLIN5 protein interaction inhibition | 360,000 tested, 0.78% active | Split G. princeps luciferase complementation, luminescence, 4 h | inhibition, % at 4 µM | Q00G26+Q8WTS1 | AID 602281;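 active = inhibition above the mean inhibition across every tested compound plus 3 SD, cut at about 22% in these data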;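 note: 0% = DMSO only wells and the 100% control is not disclosed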
# MITF TRPM1 inh – reduces MITF-dependent TRPM1 promoter luciferase signal; inhibition, % at 12.5 µM; 330,000 tested, 0.83% active; SK-MEL-5 TRPM1 promoter luciferase, 24 h;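 active = mean inhibition across replicates of 60% or more, whatever share of single replicates reaches that level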
# HIF-2a inh – HIF-2a inhibition. 786-0 RCC cells HIF-2a reporter, luciferase luminescence, overnight. inhibition, % at 18.8 µM. 360,000 tested, 0.72% active;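 active = inhibition of the luminescence signal of 40% or more relative to plate controls, in a single-dose primary screen at 18.75 µM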
# Peg3 promoter – inhibitors of Peg3 promoter; HeLa PEG-Prom luciferase reporter, luminescence, overnight; AID 588405; inhibition, % at 20 µM; 360,000 tested, 1.7% active;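 active = inhibition of at least 50% at 20 µM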
# CF NFkB block – cystic fibrosis NF-kB activation inhibition | KKLEB NF-kB-GFP reporter, PAF-induced, GFP fluorescence overnight | inhibition, % at 5 µM | 360,000 tested, 0.86% active;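 active = at least 50% inhibition at 5 µM, scaled per plate between neutral and stimulator controls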;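 note: PAF is a Pseudomonas aeruginosa culture filtrate used as stimulus; plate controls were PAF-stimulated DMSO wells for no effect and unstimulated DMSO wells for full effect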
# Starred values were filed as active, the others as inactive; x = no result given.
SMILES,KKLEB cytotox,ABHD5 PLIN5 PPI,MITF TRPM1 inh,HIF-2a inh,Peg3 promoter,CF NFkB block
O=C(CSCc1ccc(Cl)cc1)Nc1ccc(-c2nnc(-c3ccccc3)o2)cc1,-42,2,14,-3,51*,40
C[C@H](NC(=O)c1[nH]cnc1C(=O)Nc1ccc(CNC(=O)OC(C)(C)C)cc1)C(=O)OCc1ccccc1,20,5,-1,3,97*,1
COC(=O)CC1(c2cccc3ccccc23)C(=O)c2ccccc2C1=O,-1,3,30,78*,13,1
Cc1ccc(C(=O)Nc2nc(-c3ccccn3)cs2)o1,1,-1,5,-78,-12,11
Cc1ccc(C(=O)Nc2cccc(C(F)(F)F)c2)cc1NC(=O)c1nccn1C,3,5,x,-9,4,19
COc1ccc(-c2ccc3[nH]c4c(c3c2)CCN2C(=O)[C@@H]([C@H](C)O)[C@@H](N(C)C(=O)Nc3ccc(F)cc3)C[C@@H]42)cc1,-18,7,x,-54,95*,36
COc1ccc2[nH]c3c4c(ccc3c2c1)C(=O)C=CC4=O,-19,13,79*,80*,117*,64*
O=C(N/N=C/c1ccc([N+](=O)[O-])o1)C1CCCC1,6,7,18,-10,-1,10
O=C(Nc1ccc(Cl)c(Cl)c1)N[C@@H]1CC[C@@H](CCn2cc(C3CCCCC3)nn2)O[C@@H]1CO,x,-19,x,1,x,x
Cn1c(=O)c2c(ncn2CC(=O)OCC(=O)c2ccc(OC(F)F)cc2OC(F)F)n(C)c1=O,-8,3,x,12,5,2
CN(C)S(=O)(=O)c1ccc(Cl)c(C(=O)Nc2nc3ccccc3[nH]2)c1,6,5,0,-40,-8,-4
Cc1cc2c(cc1C)N(Cc1ccc(Cl)cc1)C1=NCCCN12,3,2,51,20,57*,5
COc1cc(N=Nc2cccc(S(N)(=O)=O)c2)c2ccccc2c1N,3,14,74*,-34,-75,-206
COc1ccccc1C1c2ccc3ccccc3c2Oc2ncn(CCN(C)C)c(=N)c21 (stereo unspecified),-14,22,69*,-2,103*,24
Cc1ccc(NS(=O)(=O)c2cc(NC(=O)c3ccc4c(c3)NC(=O)CS4)ccc2Cl)c(C)c1,7,-1,-3,34,52*,-16
CCOC(=O)c1cccc(S(=O)(=O)N(CCO)Cc2cc3cc(OC)ccc3[nH]c2=O)c1,-8,1,15,6,18,5
O=Nc1ccc(O)c2ncccc12,-51*,-3,41,-3,76*,72*
COc1cc(/C=C2/SC(=S)N(Cc3ccccc3)C2=O)cc(Cl)c1O,-5,-3,2,-8,48,-204
NC(c1csc(NC(=O)Nc2ccc(OC(F)(F)F)cc2)n1)C1CCCCC1 (stereo unspecified),-65*,-14,x,20,100*,69*
CCOC(=O)c1cc(C#N)c(SC)nc1C,-1,7,-6,12,10,-3
S=C(c1cn(CCOc2ccccc2)c2ccccc12)N1CCCC1,-8,1,2,-12,10,10
Cc1ccc(C)c(NS(=O)(=O)c2c(C)nc3sccn3c2=O)c1,-23,2,13,6,8,4
CC(/C=N/NC(=O)c1cc(-c2cccnc2)nc2c1c(C)nn2-c1ccccc1)=C\c1ccccc1,-10,5,2,15,51*,21
CC(C)C[C@H]1CNC(=S)N1CC1CCCN1C[C@H](Cc1ccccc1)N1C[C@H](Cc2ccc(O)cc2)N(CC2CCCCCC2)C1=S (stereo partly specified),-3,-13,25,-2,66*,28
O=[N+]([O-])c1ccc(/C=N/Nc2nc(-c3ccccc3)c3cc(Br)ccc3n2)o1,3,2,8,5,62*,-22
C=CCn1c(SCC(=O)Nc2sccc2C(N)=O)nc2ccccc2c1=O,6,0,8,13,35,-14
COc1cccc(NC(=O)C2CCCN2C(=O)Nc2ccccc2)c1 (stereo unspecified),0,-2,-7,-2,12,-4
Cc1c(OCC(=O)NCC(O)c2ccccc2)ccc2c(-c3ccccc3)cc(=O)oc12 (stereo unspecified),-22,1,x,10,22,-20
